In all, about 320,000 compounds went through this assay and about 7,600 (2.4%) were called active. Roughly 3% stayed inconclusive and do not appear here. Only a selection was taken, and actives are over-represented in it overall. Unmarked numbers belong to inactive results. Calls come from the whole dose curve; as a rule, active = well fitted activation curve with a large enough effect; inconclusive = small, poorly fitted or top-dose-only effect; inactive = no such curve, though single readings can be large or run the other way.
test: qHTS Assay for NPC1 Promoter Activators; details: Huh7 NPC1 promoter luciferase reporter, 24 h; series mostly up to 9.22 µM; activation: at the top concentration; note: nearly all actives have a fitted effect of over 60% in size;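 for activation: reporter is driven by a mutant NPC1 promoter; % of control where 0% means no effect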
Summary of the method: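 Stably transfected Huh7 (NPC1 promoter→luciferase), 1500 cells/well in Opti-MEM + 10% FBS, 2 h settle, then compound 24 h at 37 °C. Luminescence after 10 min with Amplite reagent.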
Potency is the fitted concentration of half-maximal effect.

In order of rising “activation” value:
1. C=CCn1c(C)cc(C2=NNC(=NCC)SC2)c1C  -28.2%
2. OCCN1CCN(C(=S)c2ccc(-c3ccccc3)cc2)CC1  -28%
3. O=C1C=C(c2ccnc3cc(Cl)ccc23)C[C@@H](c2ccc3c(c2)OCO3)C1  -13.5%
4. CCCc1nnc(NC(=O)c2cc(OC)cc(OC)c2)s1  -11.7%
5. O=C(COC(=O)CNC(=O)c1ccccc1F)NCC(F)(F)F  -10.8%
6. Cc1cc(C)n2nc(C(=O)OCC(=O)N(C)CC(=O)Nc3ccc(F)cc3)nc2n1  -10.3%
7. O=[N+]([O-])c1cc(Br)c(O)c(/C=N/Nc2nc3ccccc3s2)c1  -6.54%
8. O=C(CSc1nc2[nH]c(=O)[nH]c(=O)c2s1)Nc1cccc(F)c1  -6.24%
9. NC(=O)C1CCN(C(=O)c2ccc(F)c(S(=O)(=O)N3CCOCC3)c2)CC1  -5.94%
10. O=C(Cn1c2[n+](c3ccc(C(F)(F)F)cc31)CCCCC2)Nc1c(F)cccc1F  -5.85%
11. COc1ccc(S(=O)(=O)N2CCOCC2)cc1C(=O)Nc1nc2ccccc2s1  -5.34%
12. O=C(NNC(=O)c1ccco1)Nc1ccccc1  -5.2%
13. Cc1ccc(S(=O)(=O)NCCNC(C)c2ccc(Br)cc2)cc1 (configuration not stated)  -5.06%
14. Cc1cnc(CN(C)C(=O)C2CCC(=O)N(CCc3cccc(F)c3)C2)[nH]1 (configuration not stated)  -4.93%
15. O=C(Nc1ccccc1N1CCN(C(=O)c2ccccc2)CC1)c1ccc2c(c1)OCO2  -4.02%
16. Cc1ccc(OCCCC(=O)Nc2ccc3c(c2)OCCO3)cc1  -3.68%
17. CCOc1ccc(C(=O)CCC(=O)Nc2ccncc2)cc1  -3.49%
18. O=C(Nc1cccc(S(=O)(=O)N2CCCCC2)c1)c1ccc2c(c1)OCO2  -3.47%
19. Cc1ccc(S(=O)(=O)Nc2nc(CN3CCOCC3)nc3sc(C)c(C)c23)cc1  -3.18%
20. Cn1c(NC(=O)c2ccc3c(c2)OCO3)cc(=O)n(C)c1=O  -3.07%
21. CCOC(=O)N1CCC(NC(=O)CCc2ccccc2)CC1  -2.93%
22. CN(c1ccccc1)S(=O)(=O)c1cccc(NC(=O)Cc2ccc(Cl)cc2)c1  -2.82%
23. O=C(CNC(=O)c1ccccc1Br)NCCSc1ccc(Br)cc1  -2.8%
24. CC(=O)Nc1ccc(S(=O)(=O)Nc2cccc(NC(=O)C(C)(C)C)c2)cc1  -2.66%
25. Cc1cc(C)c(C#N)c(SCC(=O)N(CC(C)C)C2CCS(=O)(=O)C2)n1 (configuration not stated)  -2.59%
26. N#Cc1ccccc1S(=O)(=O)N1CCN(C(=O)c2cc(-c3ccccc3)nn2-c2ccccc2)CC1  -2.35%
27. O=C(OCC(=O)N1CCCC1)c1ccc(Cl)nc1  -2.27%
28. COc1ccc(/C(C)=N/NC(=O)c2ccc3nc[nH]c3c2)cc1  -2.23%
29. O=C(CNC(=O)c1ccccc1)NCC(=O)OCC(=O)c1ccccc1  -2.12%
30. COC(=O)c1cc(OC)c(OC)cc1NC(=O)CSc1ccc(C)cc1  -1.59%
31. CSc1ccccc1C(=O)OCC(=O)N1CCN(C(C)=O)CC1  -1.56%
32. O=C(Nc1cccc(C(=O)NC2CC2)c1)c1ccc(F)c(S(=O)(=O)N2CCOCC2)c1  -1.39%
33. Cc1csc(=O)n1CCC(=O)OCC(=O)NNC(=O)c1ccc(Br)cc1  -1.37%
34. CCCCCCCCC(=O)NCCOc1ccccc1  -1.35%
35. N#Cc1ccc(C(=O)OCC(=O)NC(=O)NC2CCCCC2)cc1  -1.04%
36. COc1ccc(Cl)cc1NC(=O)COc1ccc2c(c1)OCO2  -1.02%
37. Cc1cc(NC(=O)COc2ccc([N+](=O)[O-])cc2)no1  -0.975%
38. COC(=O)c1ccc(N2CCOCC2)c(NC(=O)c2ccc3c(c2)OCCO3)c1  -0.91%
39. Nc1nc(SCC(=O)Nc2ccc(Cl)c([N+](=O)[O-])c2)n[nH]1  -0.898%
40. CC1(NC(=O)CCS(=O)(=O)c2ccc(Cl)cc2)CCS(=O)(=O)C1 (configuration not stated)  -0.873%
41. CC(=O)c1ccc(S(=O)(=O)NCCC(=O)N2CCN(c3ccccn3)CC2)cc1  -0.622%
42. Cc1cccc(C(=O)NC(=S)N2CCN(c3ccc([N+](=O)[O-])cc3)CC2)c1  -0.538%
43. O=C(Nc1ccc(NC(=O)c2ccc3c(c2)OCO3)cc1)c1cccc(Cl)c1  -0.441%
44. Cc1ccc(Nc2nnc(SC(C)C(=O)NC3CC3)s2)cc1 (configuration not stated)  -0.133%
45. O=C(CN1CCc2cc3c(cc2C1)OCCCO3)Nc1ccccc1  0.0775%
46. CCN(CC)CCn1c2c(c(SCC(=O)Nc3nc4ccccc4s3)nc1=O)CCCC2  0.104%
47. CC1(C)O[C@@H]2[C@H](O1)[C@@H](COS(=O)(=O)O)O[C@H]2n1cnc2c(=O)[nH]cnc21  0.178%
48. Cc1ccc(CNC(=O)c2cc(-c3ccccc3C)n(CC3CC(c4cccc([N+](=O)[O-])c4)=NO3)n2)cc1 (configuration not stated)  0.216%
49. CC(C)CN(C(=O)CSc1nncn1C)C1CCS(=O)(=O)C1 (configuration not stated)  0.274%
50. COc1ccc(CCC(=O)N2CCN(S(=O)(=O)c3ccc(OC)cc3)CC2)cc1  0.281%
51. O=C(CCNC(=O)c1ccc(Br)cc1)NCCCc1ccccc1  0.35%
52. Nc1c(N(CCCO)C(=O)C2CCCC2)c(=O)[nH]c(=O)n1Cc1ccccc1  0.384%
53. Cc1cccc(NC(=O)CN2CCN(CC(=O)NCC3(N4CCCCC4)CCCCC3)CC2)c1C  0.584%
54. COc1ccc(OCCCC(=O)NCCc2ccccc2)cc1  0.654%
55. Cc1cc(C)cc(NC(=O)c2cccc(NC(=O)C3C4CC5OC(=O)C3C5C4)c2)c1 (configuration not stated)  0.703%
56. COc1ccc(CNC(=O)c2ccc(NS(=O)(=O)c3ccc4[nH]c(=O)[nH]c4c3)cc2)cc1OC  0.755%
57. CCN(C(=O)CSc1nc(N)cc(=O)[nH]1)C1CCS(=O)(=O)C1 (configuration not stated)  0.992%
58. O=S(=O)(c1ccc(SCc2ccccc2)nc1)N1CCCCCC1  1.18%
59. COc1ccc(CCNC(=O)CCc2ccccc2O)cc1OC  1.23%
60. COc1ccc(-c2cc(C(=O)NCCCN3CCOCC3)no2)cc1  1.31%
61. Cc1cccc(C(=O)O)c1[N+](=O)[O-]  1.58%
62. S=C(c1ccccc1)N1CCCC1  2%
63. O=C(NCCS(=O)(=O)NCc1ccc(F)cc1)c1ccccc1  2.14%
64. Cc1c(NC(=O)c2cc(-c3ccc(Br)cc3)on2)c(=O)n(-c2ccccc2)n1C  2.15%
65. COc1ccccc1C(=O)NC(=O)COC(=O)C1CC1  2.15%
66. O=C(NCC1CCC(C(=O)O)CC1)OCc1ccccc1 (configuration not stated)  2.31%
67. C/C(=N\NC(=O)c1cccnc1)c1ccc(-c2ccccc2)cc1  2.31%
68. O=C(Nc1ccc2c(c1)OCO2)c1ccc(N2C(=O)c3ccccc3C2=O)cc1  3.6%
69. O=C(Nc1ccc(Cl)cc1)Nc1nnc(/C=C/c2ccccc2)s1  4.26%
70. CCC(=O)NC(=S)Nc1ccc(NC(=O)c2ccco2)c(Cl)c1  4.41%
71. CS(=O)(=O)Nc1ccccc1C(=O)OCC(=O)NC1CC1  6.22%
72. O=C(CNC(=O)c1cccs1)N/N=C/c1cccc(Br)c1  6.34%
73. CCSc1ccccc1C(=O)Nc1ccc2c(c1)OCO2  7.76%
74. CN1CCN(c2ccc(NC(=O)c3cc(Cl)c4c(c3)OCCO4)cc2)CC1  9.41%
75. Cc1ccc(F)cc1NC(=O)c1ccc2c(c1)OCO2  10.7%
76. CCCc1ccc(OCCNC(=O)c2ccccc2Br)cc1  11%
77. CN(CC(=O)NC(=O)Nc1ccccc1F)Cc1ccccc1  12%
78. CC(=O)c1ccc(OC(=O)N2CCOCC2)cc1  14%
79. Cc1noc(C)c1COc1ccc(C(=O)NCCOc2ccccc2)cc1  14%
80. O=C(Nc1nc2cc3c(cc2s1)OCCO3)c1cccc(S(=O)(=O)N2CCOCC2)c1  14.3%
81. CCN(CC)c1ccc(/C=N/NC(=O)CNC(=O)c2cccs2)cc1  14.9%
82. CN(c1ccccc1)S(=O)(=O)c1ccc(C(=O)NCCc2ccccc2)cc1  16.8%
83. CCCCCC(=O)Nc1ccc(-c2cn3cccnc3n2)cc1  17.5%
84. O=C(CCNC(=O)c1ccccc1)Nc1nc2ccccc2s1  22%
85. COc1ccc(-c2sc3ccc(OC)cc3c2C#Cc2ccccn2)cc1  22%
86. O=C(Nc1cccc([N+](=O)[O-])c1)c1ccc2c(c1)OCO2  23.5%
87. c1csc(-c2nnc(COc3ccc4c(c3)OCO4)o2)c1  27.6%
88. CCN1CCN(C(=O)CSc2ccc(C)cc2)CC1  29.7%

In the case of `CC(=O)Nc1ccc(/C=N/NC(=O)c2cccs2)cc1`, the Potency is reported as 2510 nM (active).
In the case of `CC(C)CNC(=O)c1cc(-c2ccc(Br)cc2)on1`, the Potency is reported as 3160 nM (active).
With `CC(C)(C)C(=O)Nc1ccc(-c2cn3cccnc3n2)cc1` the Potency was 3160 nM (active).
With `S=C(c1ccc(-c2ccccc2)o1)N1CCCCC1` the Potency was 2240 nM (active).
In the case of `CN1CCN(c2ccc(NC(=O)c3ccc4c(c3)OCCO4)cc2Cl)CC1`, the Potency is reported as 3550 nM (active).
With `O=C(Nc1ccccc1)c1ccc2c(c1)OCCCO2` the Potency was 501 nM (active).
In the case of `O=C(Nc1ccccc1)Nc1nc2ccccc2s1`, the Potency is reported as 2820 nM (active).
For `O=C(Nc1ccccc1F)c1ccc2c(c1)OCO2`, the Potency was 3980 nM (active).
For `O=C(Nc1ccccc1)c1ccc2c(c1)OCO2`, the Potency was 2820 nM (active).
With `CC(C)C(=O)Nc1cccc(C(=O)Nc2ccc3c(c2)OCO3)c1` the Potency was 2820 nM (active).
In the case of `COCc1nnc(NC(=O)c2ccc3c(c2)OCO3)s1`, the Potency is reported as 2820 nM (active).
With `O=C(Nc1nc2ccccc2s1)c1ccc2c(c1)OCO2` the Potency was 562 nM (active).
With `COCCn1c(C)cc(C2=NNC(=Nc3ccc(F)cc3)SC2)c1C` the Potency was 2510 nM (active).
For `Cc1ccc(SCC(=O)c2cc(C)c(OC(=S)N(C)C)c(C)c2)cc1`, the Potency was 2510 nM (active).
For `O=C(NNC(=S)Nc1ccc(Br)cc1Cl)c1ccco1`, the Potency was 3550 nM (active).
In the case of `CN1C(=O)/C(=C/C=C2\SCCN2C)OC1=S`, the Potency is reported as 3980 nM (active).
In the case of `O=C(O)C1CCN(C(=O)OCc2ccccc2)CC1`, the Potency is reported as 2000 nM (active).
With `c1ccc2sc(NN=C3CCCC3)nc2c1` the Potency was 1410 nM (active).
With `C/C(=N\NC(=O)c1nc(C)cc(C)n1)c1ccccc1` the Potency was 1580 nM (active).
In the case of `O=C(CNC(=O)c1ccc(F)cc1)c1ccccc1`, the Potency is reported as 1410 nM (active).
With `O=C(CNC(=O)c1ccccc1F)c1ccc(Br)cc1` the Potency was 398 nM (active).
In the case of `O=C(NCCOc1ccccc1)c1ccccc1`, the Potency is reported as 631 nM (active).
With `CC(C)c1ccc(C(=O)NCCCc2ccccc2)cc1` the Potency was 2820 nM (active).
With `CCCOc1ccc(C(=O)NCCc2ccccc2)cc1` the Potency was 447 nM (active).
